Hit rate of the full screen: of about 2,400 compounds, about 40 (2%) were called active. Cut-off read from the data, not from the text of the source: active = activation above about 37%; inactive = the rest. Not all results are given here.

Trace amine-associated receptor 1 (Homo sapiens), sequence (Q96RJ0 whole entry, looked up): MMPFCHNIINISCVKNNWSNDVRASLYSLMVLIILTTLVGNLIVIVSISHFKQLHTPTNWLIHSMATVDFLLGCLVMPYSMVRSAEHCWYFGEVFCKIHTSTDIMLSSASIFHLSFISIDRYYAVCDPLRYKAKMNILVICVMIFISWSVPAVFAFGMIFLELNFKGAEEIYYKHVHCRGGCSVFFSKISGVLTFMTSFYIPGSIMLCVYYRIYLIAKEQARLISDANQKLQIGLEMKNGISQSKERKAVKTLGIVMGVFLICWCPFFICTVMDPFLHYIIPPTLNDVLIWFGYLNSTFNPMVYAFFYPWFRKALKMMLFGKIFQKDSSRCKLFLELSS

This assay has as its target Trace amine-associated receptor 1 (Homo sapiens) (UniProt Q96RJ0). The assay is described as follows: TAAR1 activation by candidate antagonists – cell-based, fluorescence, counter-screen for TAAR1 antagonist project (AID 651955).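 Note: CHO cells stably expressing TAAR1 with calcium dye readout; 0% = DMSO vehicle and 100% = full agonist response.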 Conditions: hTAAR1 cell line, agonist mode, at 3 µM, hits give high values. A general note: Counterscreens check selectivity or assay interference.
Turning to `CC(C)(C)OC(=O)NCCCCCNC(=O)c1nc[nH]c1C(=O)NCc1ccccc1`, the activation is 7.66% (inactive).
The value for `C=CCc1cc(S(=O)(=O)c2ccc(O)c(CC=C)c2)ccc1O` was 9.65% (inactive); that for `C=CCn1c(SCc2cccc(F)c2)nc2cc(C(=O)N3CCC(C(N)=O)CC3)ccc2c1=O` was 9% (inactive).
On to `Cc1ccccc1NC(=O)Cc1nc(COC(=O)C(C)(C)Oc2ccc(Cl)cc2)cs1`, for which the activation was 10.5% (inactive).
The value for `COc1ccc(C(=O)Oc2ccc(-c3nnco3)cc2)cc1S(=O)(=O)N1CCOCC1` was 11% (inactive); that for `CCOC(=O)C1C(c2ccc(OC)c(OC)c2)c2c([nH][nH]c2=O)CC1(C)O` (configuration not stated) was 3.71% (inactive); that for `CSCCC(NC(=O)COc1ccccc1)C(=O)OCC(=O)c1cc2ccccc2o1` (configuration not stated) was 3.28% (inactive).
With `Cc1cc(Br)ccc1NC(=O)c1cnc(N2CCN(c3ccccn3)CC2)c2ccccc12`, the activation was 5.88% (inactive).
The value for `Cc1nc(N2CCN(c3ccccn3)CC2)c2c(C)c(C(=O)Nc3ccc(F)cc3)sc2n1` was 5.28% (inactive).
Take `CCOC(=O)C1=C(NC(=S)NC(=O)c2ccccc2)c2ccccc2CC1(C)C`: the activation is 31.1% (inactive).
`CCc1ccc2c(c1)NC(=O)C2(C)Cc1ccc(OC(F)(F)F)cc1` (configuration not stated): the activation is 25.6% (inactive).
Turning to `COC(=O)[C@@]1(Sc2ccc(C)cc2)CC(=O)N(c2cccc(SC)c2)[C@@H]1c1ccccc1`, the activation is 9.64% (inactive).
Consider `CCCCNc1c(-c2cccc(Sc3ccc(OC)cc3)c2)nc2ccccn12`, for which the activation is 6.5% (inactive).
As for `Cc1cccc(NC(=O)c2nc[nH]c2C(=O)NCC(=O)OCc2ccccc2)c1`, the activation is 3.94% (inactive).
The value for `COc1cc2ccccc2cc1C(=O)Nc1ccc(NC(=O)c2cccs2)cc1` was 7.6% (inactive); that for `COc1ccc2[nH]c(=O)c(CN(Cc3cccnc3)S(=O)(=O)c3ccccc3F)cc2c1` was 12.6% (inactive).
As for `Cc1ccccc1OCC(=O)Nc1ccc(N2CCN(C(=O)C(C)C)CC2)c(Cl)c1`, the activation is 10.6% (inactive).
For the compound `O=C(Oc1ccc(-c2nnco2)cc1)c1ccc(F)c(S(=O)(=O)N2CCOCC2)c1`, the activation was 14.6% (inactive).
Take `Cc1ccc(NC(=O)c2ccc(CSc3ncnc4nc[nH]c34)cc2)c(C)c1`: the activation is 3.79% (inactive).
For the compound `COc1ccc(-c2cc(C(=O)N(C)CC(=O)Nc3ccccc3Cl)c3ccccc3n2)cc1OC`, the activation was 6.79% (inactive).
The value for `NNC(=O)CNC(c1ccccc1)c1cc(Cl)ccc1NC(=O)c1ccccc1` (configuration not stated) was 8.83% (inactive).
Consider `COc1ccc(OC)c2[nH]c(=O)c(CCNC(=O)C(=O)c3c[nH]c4ccccc34)cc12`, for which the activation was 10.8% (inactive).
On to `CSc1ncnc2c1ncn2CC(=O)C1CCC2C3CCC4=CC(=O)CCC4(C)C3CCC12C` (configuration not stated), for which the activation is 15.2% (inactive).
The value for `CCOc1ccc(NC(=O)N2CC=C(n3c(=O)[nH]c4ccccc43)CC2)cc1` was 6.44% (inactive); that for `COC(=O)Cc1nnn2c1[C@H](C)[C@H](c1ccccc1Br)OCC2` was 7.69% (inactive); that for `C[C@H](NC(=O)c1nc[nH]c1C(=O)NCC(=O)OC(C)(C)C)C(=O)OCc1ccccc1` was 11.1% (inactive).
With `CSC(=S)N/N=C/c1c[nH]c2ccccc12`, the activation was 12% (inactive).
In the case of `CN(c1ccccc1)S(=O)(=O)c1cc(C(=O)Nc2nc3ccccc3[nH]2)ccc1Cl`, the activation was 4.12% (inactive).
With `CSc1nc(-c2ccccc2)nc(C(Cl)Cl)n1`, the activation is 2.73% (inactive).
Regarding `Cc1onc(-c2c(F)cccc2Cl)c1C(=O)Nc1cccc(S(=O)(=O)N2CCCCC2)c1`, the activation is 7.98% (inactive).
With `COc1ccc(CN(C)C(=O)c2cc(-c3ccc(C)cc3C)nc3ccccc23)c(OC)c1OC`, the activation is 12.2% (inactive).
On to `Cc1cccc(NC(=O)c2ccc(COc3ccccc3[N+](=O)[O-])o2)n1`, for which the activation is 1.12% (inactive).
`O=C(CCc1ccccc1)Nc1cccc(-c2nnc(-c3ccco3)o2)c1`: the activation was 7.95% (inactive).
`O=C(O)c1ccc(NC(=O)c2cn(-c3ccccc3)nc2-c2ccc(Cl)cc2)cc1`: the activation was -1.05% (inactive).
As for `C[C@@H]1CN([C@@H](C)CO)S(=O)(=O)c2ccc(C#Cc3cccc(F)c3)cc2O[C@H]1CN(C)S(=O)(=O)c1cn(C)cn1`, the activation was 9.74% (inactive).
The value for `CCOc1cc(/C=N/NC(=O)c2cc(-c3ccccc3)nc3ccccc23)ccc1O` was 15.8% (inactive).
Take `CC(=O)OCCN(CCCn1c(-c2ccncc2)nc2ccccc21)c1nc(-c2ccc(C)cc2)cs1`: the activation is 2.91% (inactive).
The value for `O=C1c2ccccc2C(=O)N1CCC#Cc1ccc2cc(C3(O)CCCCC3)oc(=O)c2c1` was 10.5% (inactive); that for `Cn1c(C(=O)NCCc2ccsc2)cc2c(=O)n(C)c3ccccc3c21` was 4.37% (inactive).
Turning to `Cc1ccc(C)c(N2CCN(C(=O)CCCCCn3c(=S)[nH]c4ccc(N5CCOCC5)cc4c3=O)CC2)c1`, the activation is 6.46% (inactive).
Take `Oc1ccc(/C=N/Nc2nc(-c3ccccc3F)nc3ccccc23)c(O)c1`: the activation is 9.34% (inactive).
The value for `COc1ccc(NC(=O)c2cc(-c3ccc(C)o3)nc3ccccc23)cc1` was 6.61% (inactive); that for `Fc1ccc(/C=N/Nc2nc(-c3cccnc3)nc3ccccc23)cc1` was 3.24% (inactive).
Turning to `COc1ccc(CCNC(=O)c2ccc(CS(=O)(=O)c3ccc(Br)cc3)o2)cc1OC`, the activation is 12.3% (inactive).
Consider `COc1ccc(-c2cc(C(=O)Nc3ccccc3O)c3ccccc3n2)cc1`, for which the activation is 16.7% (inactive).
Regarding `OC(c1ccccc1)(c1ccccc1)C1CCN(CCCOc2ccc(-c3ccsc3)cc2)CC1`, the activation was 33.1% (inactive).
On to `CC(=O)Nc1ccc(NC(=O)COC(=O)C2CCC(C(C)(C)C)CC2)cc1` (configuration not stated), for which the activation was 23.7% (inactive).
The value for `COc1cc(/C=C2/C(=O)ON=C2C)ccc1OCc1ccccc1F` was 18.6% (inactive); that for `COc1ccc(CCNC(=O)C(=O)NCC2OCCN2S(=O)(=O)c2ccc(OC)c(C)c2)cc1` (configuration not stated) was 5.42% (inactive); that for `Cc1cc(C(C)(C)C)oc1C(=O)N(CC(=O)NC1CCCC1)Cc1ccc(Cl)cc1` was 34.2% (inactive).
`CCOc1ccc(N2CC(C(=O)N/N=C/c3sccc3C)CC2=O)cc1` (configuration not stated): the activation is 3.12% (inactive).
As for `CCN=C1SC(CC(=O)Nc2ccc(C)cc2)C(=O)N1CC` (configuration not stated), the activation was 12.6% (inactive).

(Values after PubChem BioAssay AID651955 (The Scripps Research Institute Molecular Screening Center, 2012).)
